The whole screen tested about 290,000 compounds, of which about 2,700 (0.93%) were called active. The full list was thinned out, with actives kept by preference. Values without a mark were called inactive.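 The calls were made as follows: active = inhibition above the screen-wide mean plus 3 SD, computed separately per campaign (cut at about 16% in these data); inactive = the rest.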
Test system: Heat shock protein HSP 90 (rabbit reticulocyte lysate; luciferase refolding)
Test: HSP90 inhibitors, primary screen, cell lysate, luminescence (AID 1789);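 also: 0% = DMSO wells and 100% = 60 µM geldanamycin wells; inhibitors lower the luminescence because luciferase stays unfolded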
Settings: 3 h, at 5.6 µM, active compounds read high

SMILES | inhibition
COc1ccc(N2CCN(C(=O)c3cn(C)c4ccc(S(=O)(=O)N5CCOCC5)cc4c3=O)CC2)cc1 | -3.81%
COc1cc(NS(=O)(=O)c2ccc3ccccc3c2)c2ncccc2c1 | 17.1% (active)
Cc1sc2nc(CSCC(=O)Nc3c(Cl)cccc3Cl)[nH]c(=O)c2c1C | 35.8% (active)
c1ccc(NCc2cccc3ccccc23)nc1 | -0.19%
C=CCN1CCN(C(=O)CCCc2ccccc2)CC1 | 39.7% (active)
CCCCCc1ccc(-c2cn(Cc3ccc4ccccc4c3)nn2)cc1 | -4.93%
CCOC(=O)C1=C(CCc2ccccc2)NC(=O)NC1c1ccc2ccccc2c1 (configuration not stated) | 2.66%
O=C(Cc1ccccc1)NNS(=O)(=O)c1ccc([N+](=O)[O-])cc1 | -2.29%
Cc1c(CNCCc2ccccc2)c(C(=O)O)c(C)n1-c1ccccc1 | 1.5%
C=C(C)CNC(=O)c1ccc(OC2CCN(C(=O)COC)CC2)cc1 | 2.35%
CC(C)(C)OC(=O)c1c(N)n(CCCN2CCCC2=O)c2nc3ccccc3nc12 | 17.2% (active)
CN(Cc1ccccc1)C(=O)C(=O)c1cn(CC(=O)N2CCCC2)c2ccccc12 | -3.8%
COc1ccc(NC(=O)/C(C#N)=C\c2cc(OC)c(OCc3ccc(C(=O)O)cc3)cc2Br)cc1 | -2.4%
COCC1CCCN(C(=O)c2ccc3oc(C(C)C)nc3c2)C1 (configuration not stated) | 2.21%
O=C(c1cccc(Br)c1)N1CCN(C2=NS(=O)(=O)c3ccccc32)CC1 | -0.31%
O=C(Nc1ccccc1Cl)NC1(C(=O)N2CCOCC2)CCCCC1 | 0.58%
O=[N+]([O-])/C=C/c1ccc2c(ccn2Cc2ccccc2)c1 | 21.8% (active)
CCOC(=O)N1CCN(Cc2nc3c(c(=O)n(C)c(=O)n3C)n2Cc2ccccc2)CC1 | 57.6% (active)
CC(C)(C)NCc1cc(Br)ccc1OC1CCCC1 | -2.93%
COc1cccc(N(CC(=O)NC2CCCC2)C(=O)Cn2nnc(-c3ccc(C)o3)n2)c1 | 0.72%
COc1cc(OC)c(C(=S)N2CCCC2)cc1OC | -0.17%

SMILES | inhibition
CC(C)Nc1ccc(-n2nc3ccccc3[n+]2[O-])cc1 | 20.2% (active)
CCOC(=O)c1cc(Sc2ccccc2N)cc(C(=O)OCC)n1 | 7.9%
Cc1cccc(NC(=O)Nc2ccc(OCc3ccccc3)cc2)n1 | -4.5%
COCc1nnc(NC(=O)c2ccc3c(c2)OCO3)s1 | -2.47%
COc1ccc(-c2cn3ccsc3n2)cc1 | 6.4%
O=C(OCCN=C1NS(=O)(=O)c2ccccc21)c1cccc([N+](=O)[O-])c1 | -0.96%
O=C(CN1C(=O)COc2ccc(Cl)cc21)N1CCOCC1 | 4.17%
S=c1[nH]c(-c2cccs2)cn1-c1ccccc1 | 8.66%
CCOC(=O)c1c(-c2ccc(C)cc2)csc1/N=C(\C)C1=C(O)c2ccccc2C1=O | -2.27%
Cc1ccc2cc(/C=N/Nc3ccc(C(=O)O)cc3)c(Cl)nc2c1 | 1.97%
COc1cc(/C=C(\C#N)c2nc3ccccc3[nH]2)ccc1O | -1.74%
CCC(=C/c1sc2ccc3ccccc3c2[n+]1C)/C=C1\Sc2ccc3ccccc3c2N1C | 19.1% (active)
O=c1c2ccccc2ncn1/N=C/c1ccccc1 | 16.4% (active)
Cn1ncc2c(NNC(=O)Cc3cccc4ccccc34)ncnc21 | 5.78%
O=C(Nc1ccc2c(c1)OCCO2)C1CCCN(c2ncccn2)C1 (configuration not stated) | 16.9% (active)
Cc1ccc(Nc2nc(-c3sc(NC(=O)c4ccccc4)nc3C)cs2)cc1 | 48.7% (active)
CCOC(=O)N1CCN(C(=O)C(=O)Nc2sc3c(c2C#N)CC(C)(C)OC3)CC1 | -2.63%
O=C(O)Cc1sc(-c2ccccc2)nc1-c1cccs1 | -2.42%
CCCn1nc(NC(=O)C(C)C)c2cc3cc(OC)ccc3nc21 | -7.87%
CCc1ccc(Nc2ncc3c(n2)CC(c2ccco2)CC3=O)cc1 (configuration not stated) | 22% (active)
O=C(Nc1ccc(CN2CCOCC2)cc1)c1cc(Cl)ccc1Cl | -0.42%

SMILES | inhibition
NC(=NC(=O)c1ccccc1)N1CCOCC1 | -2.45%
COc1ccc2cc(S(=O)(=O)Nc3ccccn3)ccc2c1 | -2.45%
COc1ccc(NC(=O)NN2CCN(C)CC2)c(OC)c1 | -1.29%
O=C(Nc1cccc(Cl)c1)C1CCCN(c2cnccn2)C1 (configuration not stated) | -2.56%
CC(C)Sc1ncnc2c1cnn2-c1ccccc1 | -2.09%
COCCC(=O)N1CCC(Oc2ccc(C(=O)NCc3ccon3)cc2)CC1 | -1.71%
CCCc1cc(=O)oc2c(C)c(OC(C)C(=O)NCC(O)c3ccccc3)ccc12 (configuration not stated) | -5.71%
CN(C)c1ccc(-n2cccc2/C=C2/SC(=Nc3ccc(F)cc3)NC2=O)cc1 | -2.27%
O=C(O)c1ccc(N=NN2CCOCC2)cc1 | 20.6% (active)
CCN(CC)S(=O)(=O)c1ccc(-c2cn3ccc(C)cc3n2)cc1 | 1.15%
Cc1cccnc1CCNC(=O)C1CCC(=O)N(Cc2cccc(F)c2)C1 (configuration not stated) | -3.21%
COc1ccc(N2CCN(C(=O)c3ccccc3NC(=O)C3=C(C)OCCS3)CC2)cc1 | -2.69%
COc1ccc(-n2nc(C(=O)NCC(=O)Nc3cccc(C)n3)c3ccccc3c2=O)cc1 | 0.84%
COCCn1c(N)c(NCc2ccccc2)c(=O)[nH]c1=O | 7.03%
Cc1ccc(NC(=O)C2CCCN2C(=O)OCc2ccccc2)cc1C (configuration not stated) | -2.49%
CCOC(=O)C1CCN(Cc2c(C(=O)N3CCOCC3)nc3c(C)cccn23)CC1 | 13.2%
O=C(COc1ccc2ccc(=O)oc2c1)NCC(O)c1ccccc1 (configuration not stated) | -3.81%
Cc1sc2nc(COC(=O)C(NC(=O)c3ccc(Cl)cc3Cl)C(C)C)[nH]c(=O)c2c1C (configuration not stated) | -3.91%
Cc1cccc(NC(=O)c2ccc(COc3ccccc3[N+](=O)[O-])o2)n1 | -1.06%
CC(C)c1nc2ccc(C(=O)O)cc2[nH]1 | 37.9% (active)

Reference: PubChem BioAssay AID1789 (The Scripps Research Institute Molecular Screening Center, 2009)
